Assay outcomes from PubChem BioAssay.
Only some compounds are listed: those with a hit (about 10% of all), similar ones and a draw of the others.
NIH3T3 tox – cytotoxic compounds in NIH 3T3 cells; Potency, µM (series often up to 96.7 µM), actives largely listed as inhibitors; NIH 3T3 viability, CellTiter-Glo ATP luminescence, 48-72 h; AID 1345082; 94,000 compounds, 4.3% hits; note: nearly all actives have a fitted effect of over 55% in size
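Cytotoxicity is measured as loss of cellular ATP: NIH 3T3 cells (400/well) are exposed to compound for 48 or 72 hr at 37 °C, then CellTiter-Glo luminescence is imaged after 10 min at room temperature.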
NPR1 antag – blocks ANP-stimulated signaling of human Npr1 receptor; 76,000 compounds, 1.6% hits; Potency, µM (doses to about 46.3 µM), actives largely listed as inhibitors; HEK293 hNpr1 GloSensor cGMP, ANP-stimulated luminescence; P16066; AID 1347048; calls by dose curve; note: nearly all actives have a fitted effect of over 60% in size
Target sequence (P16066 whole entry, looked up): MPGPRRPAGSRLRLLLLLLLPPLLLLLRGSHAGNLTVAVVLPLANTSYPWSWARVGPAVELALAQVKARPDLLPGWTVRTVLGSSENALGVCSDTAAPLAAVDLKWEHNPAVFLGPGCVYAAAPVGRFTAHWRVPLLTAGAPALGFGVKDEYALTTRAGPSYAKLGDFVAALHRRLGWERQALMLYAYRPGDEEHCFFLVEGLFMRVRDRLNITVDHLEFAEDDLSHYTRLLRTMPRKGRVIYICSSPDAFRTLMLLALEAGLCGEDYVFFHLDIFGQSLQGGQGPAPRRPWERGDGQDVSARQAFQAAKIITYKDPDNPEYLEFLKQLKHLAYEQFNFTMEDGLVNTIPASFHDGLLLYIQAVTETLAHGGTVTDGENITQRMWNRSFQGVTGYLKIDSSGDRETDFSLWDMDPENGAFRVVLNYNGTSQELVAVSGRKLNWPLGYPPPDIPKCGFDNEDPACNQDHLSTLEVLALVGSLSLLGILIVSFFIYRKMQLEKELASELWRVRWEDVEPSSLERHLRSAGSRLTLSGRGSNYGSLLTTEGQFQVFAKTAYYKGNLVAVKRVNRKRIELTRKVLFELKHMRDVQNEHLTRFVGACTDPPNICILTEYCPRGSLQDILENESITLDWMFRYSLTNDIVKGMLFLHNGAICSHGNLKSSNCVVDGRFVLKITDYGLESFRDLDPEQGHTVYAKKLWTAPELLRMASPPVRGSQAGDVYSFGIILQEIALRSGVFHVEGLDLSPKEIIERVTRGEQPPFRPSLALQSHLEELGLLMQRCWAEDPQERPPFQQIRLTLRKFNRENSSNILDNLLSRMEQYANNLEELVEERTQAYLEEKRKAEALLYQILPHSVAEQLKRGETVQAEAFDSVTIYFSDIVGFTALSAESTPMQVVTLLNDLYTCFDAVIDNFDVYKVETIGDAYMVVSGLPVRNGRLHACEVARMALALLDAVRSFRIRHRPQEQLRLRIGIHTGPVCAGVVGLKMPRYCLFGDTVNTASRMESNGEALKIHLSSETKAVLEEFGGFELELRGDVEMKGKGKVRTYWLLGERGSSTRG
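HEK293 cells stably expressing human Npr1 and cGMP GloSensor pGS-40F, loaded 2 h with 2% GloSensor reagent, given compound 30 min at room temperature. Luminescence read before and 20 min after 0.1 nM hNppA.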
Luciferase inh – blocks purified firefly luciferase enzyme activity; purified P. pyralis luciferase, luminescence, biochemical; Potency, µM (titrated, usually from 115 µM), actives largely listed as inhibitors; 76,000 compounds, 2.5% hits; AID 1347043; note: nearly all actives have a fitted effect of over 65% in size
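Biochemical qHTS: compound (6-point titration) added to 10uM D-luciferin plus 10uM ATP in Tris acetate pH 7.5 buffer with Mg, Tween-20 and BSA, then purified enzyme at 10nM; light output imaged.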
HEK293 tox – kills HEK 293 cells | HEK 293 viability, ATP luminescence (CellTiter-Glo), 48-72 h | Potency, µM (series often up to 115 µM), actives largely listed as inhibitors | 94,000 compounds, 6.6% hits; note: nearly all actives have a fitted effect of over 60% in size
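qHTS cytotoxicity; HEK 293, 250 cells/well; compound pinned; 48 or 72 hr, 37 degree Celsius, 5% CO2, 95% humidity; CellTiter-Glo, 10 min RT; luminescence (ATP).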
GPT2 inhibitor – GPT2 alanine aminotransferase inhibition. Q8TD30. Recombinant GPT2, coupled pyruvate oxidase/HRP Amplex Red fluorescence. Potency, µM (doses to about 57.7 µM), most hits filed as inhibitors. 100,000 compounds, 0.25% hits. AID 1671188; note: nearly all actives have a fitted effect of over 60% in size
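Fluorescence of coupled pyruvate oxidase/HRP/Amplex Red system (50uM Amplex, 30 min, dark) reports pyruvate formed by GPT2. Enzyme reaction: 10ng/uL GPT2, 2mM L-alanine, 250uM a-KG, 30 min room temperature, pH 7.5; 50uM AOA control.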
Numbers stand for hits; - = inactive; ? = inconclusive; . = not tested or not shown. Unless noted, calls come from the whole dose curve; as a rule, active = well fitted curve in the direction sought with a large enough effect; inconclusive = small, poorly fitted or top-dose-only effect, or another doubt; inactive = no such curve, though single readings can be large; an effect the other way counts as inactive or inconclusive.

SMILES | NIH3T3 tox | NPR1 antag | Luciferase inh | HEK293 tox | GPT2 inhibitor
COc1cccc(C(=O)N2CCC(N3C[C@H](O)C[C@H]3C(=O)N3CCc4ccccc4C3)CC2)c1 | - | - | - | ? | -
CC(=O)Nc1ccc(CN2CCN(c3cc(Cl)ncn3)C(=O)C2)cc1 | 35µM | - | - | 10µM | -
COc1ccc(NC(=O)N2Cc3[nH]cnc3C[C@H]2c2nc(-c3ccc(F)c(Cl)c3)no2)cc1 | 32µM | ? | ? | ? | -
CC(=O)Nc1ccc(NC[C@@H]2C=C(C)[C@H](Cc3nnc(C)o3)C[C@H]2C(C)C)cn1 | - | - | - | 112µM | -
c1ccc(-c2cn3c(n2)CO[C@@H](CNCc2ccc4ccccc4n2)C3)cc1 | ? | - | - | ? | -
O=C(NCCN1CCOCC1)C1CN(S(=O)(=O)c2cccs2)CC12CCCCC2 (centres undefined) | - | - | - | - | -
COC(=O)CNC(=O)c1cc(-c2cccc(C(F)(F)F)c2)c2nncn2n1 | - | . | . | ? | -
COC(=O)[C@@H]1Cc2c([nH]c3ccccc23)[C@H]2C[C@@H](NCc3cccs3)C[C@@H](c3ccccc3F)N21 | ? | - | - | 40µM | -
COc1ccc(-c2ccnc(-c3nnc(C)n3CCN3CCOCC3)c2)cc1OC | 100µM | - | - | - | -
O=C(c1ccsc1)N1CCC2(CC1)NC(=O)N(Cc1cccc(Cl)c1)C2=O | 28.2µM | ? | - | ? | -
O=C(c1cc(F)ccc1Cl)N1CCC(n2cc(-c3nc(-c4ccccc4)no3)nn2)C1 (centres undefined) | ? | 12.6µM | ? | ? | -
O=C(NCc1ccccc1)Nc1cccc(-c2nnc3n2CCCC3)c1 | - | - | - | ? | -
O=c1cc(N2CCOCC2)oc2c(-c3ccncc3)nccc12 | 22µM | - | - | ? | -
Cc1ccc([S+](=O)([O-])N2CCc3nc(-c4ccc(Cl)cc4)nc(-c4ccccc4)c3C2)cc1 | - | - | 28µM | ? | -
COc1ccc(OC2CN(Cc3ccnn3C)C2)cc1 | - | . | . | - | -
CCCOc1ccc(CN2CCC(C)(c3noc(C4CCOCC4)n3)CC2)cc1 | - | - | - | ? | -
COc1cccc(-c2noc(NCc3cccc(Cl)c3)n2)c1OC | ? | - | - | 79µM | -
COc1ccnc(-c2nnc3ccc(N4C[C@@H](C)O[C@@H](C)C4)nn23)c1 | 31.6µM | - | - | ? | -
CC(=O)N1CCN(c2nc3c(s2)CC(C(=O)NCc2ccc(C(C)C)cc2)CC3)CC1 (centres undefined) | ? | ? | - | 44.7µM | -
CC1=C[C@@H](CNCc2ccc(Cl)cc2)[C@H](C(C)C)C[C@H]1Cc1nnc(-c2cncn2C)o1 | 39.8µM | - | - | 79.4µM | -
COc1ccccc1C(=O)NC1CCCN(Cc2cccc(-c3ccc(C)c(Cl)c3)c2)C1 (centres undefined) | ? | . | . | 40µM | -
O=C(Nc1ncc(-c2cccc(F)c2)c2c1OCC2)c1ccc(Cl)cc1 | ? | - | - | 100µM | -
CN1CCCCCC(O)c2cc(C(=O)N3CCc4ccccc43)ccc21 (centres undefined) | 35µM | ? | ? | ? | ?
CCc1noc(-c2cn(C3CCN(C(=O)c4cc(F)cc(F)c4)CC3)nn2)n1 | - | - | - | - | -
CN1CCc2c([nH]c3ccccc23)C12CCN(C(=O)c1ccsc1)CC2 | ? | - | - | 40µM | -
SMILES | NIH3T3 tox | NPR1 antag | Luciferase inh | HEK293 tox | GPT2 inhibitor
O=C(C1CCN(Cc2ccccc2-c2ccccc2F)CC1)N1CCN(Cc2ccccc2)CC1 | 25µM | . | . | 35µM | .
O=C(c1ccsc1)N1CCC(Cc2nc(-c3ccncc3)n[nH]2)C1 (centres undefined) | - | . | . | - | -
Cc1cc(CNC(=O)c2cccc(F)c2F)c2[nH]c(C)c(C)c2c1 | ? | - | - | 35µM | -
O=C1COc2ccc(-c3ccsc3)nc2CN1Cc1ccccc1 | ? | - | - | 100µM | -
CN(C)N=Nc1nc[nH]c1C(N)=O | . | . | . | . | -
COc1ccc(F)cc1-c1ccc(CN2CCC(NC(=O)c3cccnc3)C2)cc1 (centres undefined) | ? | . | . | 50µM | .
CC(C)(Oc1ccc2c(c1)CCC2)C(=O)N[C@H]1CCOC[C@H]1C1CCOCC1 | - | - | - | - | -
COc1ccc(C(CC(=O)NCCc2ccccc2)c2c[nH]c3ccccc23)cc1OC (centres undefined) | ? | - | - | ? | -
COc1cccc(-c2ccc(CN3CCCC(N[S+](=O)([O-])c4ccccc4)C3)cc2)c1 (centres undefined) | 40µM | . | . | 22µM | -
O=C(NC1CCCCCC1)c1nc2sccn2c1-c1ccc(C(F)(F)F)cc1 | 25µM | . | . | 40µM | -
Cc1cnc(-c2cccnc2)n1CC1CCN(C2CCOCC2)CC1 | - | . | . | - | -
Cc1nc2ccccc2n1Cc1cc(C(=O)N2CCCC2)no1 | ? | - | - | 40µM | -
COCc1nc(C2CCCN(C(=O)Cc3cccc(OC)c3)C2)no1 (centres undefined) | - | - | - | - | -
OCC1CCN(Cc2cc3cc4c(cc3nc2-c2ccc(Cl)cc2)OCO4)CC1 | ? | - | 31.6µM | ? | -
CC(=O)Nc1cccc(-c2ccnc(-c3nnc(C)n3CCN3CCOCC3)c2)c1 | ? | - | - | - | -
Cn1ccnc1-c1ccc(N2CCC(C(O)Cc3ccccc3)CC2)nn1 (centres undefined) | ? | ? | ? | ? | -
Cc1cnc(C(=O)N2CCOCC(CO)C2)cn1 (centres undefined) | - | - | - | - | ?
O=C(NC1CCCN(Cc2ccc(-c3cncnc3)cc2)C1)c1cccc(Cl)c1 (centres undefined) | - | . | . | ? | -
Cc1ccc(NC(=O)c2cc(NC(=O)C3CC3)cc3nc(C)ccc23)cc1 | ? | - | - | ? | -
OCC1CN(C2CCC2)CC12CCN(Cc1ccc(F)cc1)CC2 (centres undefined) | ? | - | - | 45µM | -
COc1cccc(CNC(=O)c2ccc(Cn3ccn4nc5c(c4c3=O)CCCC5)cc2)c1 | - | - | - | ? | -
O=C1Nc2ccccc2CC12CCN(Cc1ccccc1C(F)(F)F)C2 (centres undefined) | ? | - | - | ? | -
O=C(C1CCCN1[S+](=O)([O-])c1cccc(C(F)(F)F)c1)N1CCC(c2ccccc2)CC1 (centres undefined) | 35µM | . | . | 25µM | -
CCN1C(=O)C2CC3(CCN(Cc4ccc5[nH]ccc5c4)CC3)CN2C1=O (centres undefined) | - | - | - | - | -
